Hit rate of the full screen: of about 100,000 compounds, about 770 (0.77%) were called active. The list comes from a sample in which actives are over-represented; it also holds similar structures and randomly drawn compounds. A number with no mark means an inactive call. Cut-off read from the data, not from the text of the source: active = inhibition above about 50%; inactive = the rest.
biological target: Gag-Pol polyprotein (Human immunodeficiency virus type 1 group M subtype B (isolate HXB2)) (UniProt P04585); experiment: RNase H inhibition, HIV 1 Gag Pol polyprotein, FRET biochemical assay, screening (AID 372); details: HIV-1 RT RNase H, FRET RNA/DNA substrate fluorescence; at 10 µM; active compounds read high

Row | SMILES | inhibition
1 | O=C(CC1OC(=O)c2ccccc21)c1ccccc1 (stereo unspecified) | 1%
2 | Cc1ccc(C(=O)NC(=S)Nc2cc(Cl)cc(Cl)c2)cc1C | 50% (active)
3 | O=C(Nc1ccc(Cl)cc1)O/N=C\c1ccc(Br)cc1 | 29%
4 | Cc1cc(OS(C)(=O)=O)c2c(-c3ccccc3)cc(=O)oc2c1 | 19%
5 | O=C(Nc1ccc(F)cc1)Nc1nnc(CSCc2ccccc2Cl)s1 | 23%
6 | COc1ccc(CNC(=O)C(=O)Nc2ccc(OC)cc2)cc1 | 0%
7 | O=C(/C=C/c1ccccc1)Nc1ccc(-c2nc3cc(NC(=O)/C=C/c4ccccc4)ccc3[nH]2)cc1 | 72% (active)
8 | Cc1ccc(C(=O)NC(=S)Nc2ccc(Cl)cc2)cc1C | 3%
9 | CCOc1ccc(C(=O)Nc2ccc(NC(=O)c3ccccc3)cc2)cc1[N+](=O)[O-] | 56% (active)
10 | CCOc1cc(/C=C2\SC(N)=NC2=O)ccc1OCCOc1ccc(Cl)c(C)c1 | 30%
11 | CCOC(=O)c1sc(NC(=O)c2ccc(Br)o2)c(C(N)=O)c1C | 0%
12 | Cc1nn(-c2ccccc2)c2c1C(c1ccc(O)cc1)C(C#N)=C(N)O2 (stereo unspecified) | 3%
13 | O=C(COc1cccc(Cl)c1)N=Nc1c(O)[nH]c(=O)[nH]c1=O | 10%
14 | COc1ccc(Cl)cc1C(=O)Nc1ccc(Cl)c(-c2nc3ncccc3o2)c1 | 57% (active)
15 | COc1ccc(-c2ccccc2)cc1NCc1c2ccccc2cc2ccccc12 | 2%
16 | Cc1cccc(/C=C2\C(=O)NC(=O)N(c3cccc(Br)c3)C2=O)c1 | 10%
17 | N#C/C(=C\C=C\c1ccccc1[N+](=O)[O-])c1nc(-c2cc3cc([N+](=O)[O-])ccc3oc2=O)cs1 | 6%
18 | Cc1ccc(/C=C2\SC(=S)N(CCC(=O)Nc3cc([N+](=O)[O-])ccc3O)C2=O)cc1 | 0%
19 | O=C(Nc1cccc(Cl)c1)OCCOc1cccc(F)c1 | 58% (active)
20 | COc1cc([N+](=O)[O-])ccc1NC(=O)c1ccc(-c2cc(Cl)ccc2Cl)o1 | 60% (active)
21 | Clc1ccc(Oc2cccc(CN3CCN(c4ccccc4)CC3)c2)cc1 | 17%

Row | SMILES | inhibition
22 | Clc1ccc(Nc2nc(Nc3ccc(Cl)cc3)nc(N3CCOCC3)n2)cc1 | 11%
23 | Cc1nc(-c2ccccc2)sc1C(=O)Nc1ccc(Br)cc1 | 15%
24 | CC1=NNC(=O)/C1=C\c1cn(-c2ccccc2)nc1-c1ccc(Br)cc1 | 14%
25 | N#C/C(=C/Nc1ccccc1F)c1nc(-c2ccc3c(c2)OCO3)cs1 | 12%
26 | COc1ccccc1C(=O)NC(=S)Nc1cc(-c2nc3ccccc3o2)ccc1C | 10%
27 | CC1=NN(c2ccc(S(N)(=O)=O)cc2)C(=O)/C1=C\c1ccc(-c2ccc(C(=O)OC(C)C)cc2)o1 | 25%
28 | CN1C[N+]([O-])=C(c2ccccc2)C1(C)C | 3%
29 | Cn1c(-c2ccccn2)nc2ccccc21 | 2%
30 | Cc1ccc(N=Cc2cc(Br)cc(Br)c2O)c(C)c1 | 4%
31 | CCOc1ccccc1NC(=O)CCN1C(=O)/C(=C/c2ccccc2Cl)SC1=S | 13%
32 | O=C(Nc1ccc(Cl)cc1Cl)c1ccccc1Cl | 3%
33 | Cc1ccc(C2=C/C(=C\c3cc([N+](=O)[O-])ccc3Cl)C(=O)O2)cc1 | 43%
34 | O=C(Nc1ccc2oc(-c3cc(Br)ccc3Cl)nc2c1)c1ccccc1 | 29%
35 | CC(O)c1cccc(NC(=O)c2nn3c(c2Cl)NC(c2cccs2)CC3C(F)(F)F)c1 (stereo unspecified) | 6%
36 | COc1ccc(/C=C(\C#N)c2ccc(Cl)cc2)cc1OC | 20%
37 | Cc1cc(=O)[nH]c(N/N=C/c2ccc(O)cc2)n1 | 2%
38 | COc1ccc(C(=O)NC(=S)Nc2ccc3nn(-c4ccccc4)nc3c2)cc1[N+](=O)[O-] | 56% (active)
39 | CC1=NN(c2ccccc2)C(=O)C1C(c1cccc([N+](=O)[O-])c1)C1C(=O)N(c2ccccc2)N=C1C (stereo unspecified) | 12%
40 | COc1ccc(/C=C/c2nc3sc4c(c3c(=O)o2)CCCC4)cc1 | 14%
41 | Cc1cc(NC(=O)c2ccc(I)cc2)ccc1NC(=O)c1ccccc1 | 50% (active)
42 | CC(=O)c1cc(C#N)c(SCC(=O)c2ccc(O)c(O)c2)nc1C | 75% (active)

Row | SMILES | inhibition
43 | COc1ccc(-n2cnc(N)c2C(=O)c2cccc([N+](=O)[O-])c2)cc1 | 1%
44 | Cc1ccc([N+](=O)[O-])cc1-c1ccc(/C=C(\C#N)c2nc3ccccc3[nH]2)o1 | 58% (active)
45 | CCOC(=O)C1=C(C)N=c2s/c(=C\c3cccc(OCc4ccccc4Cl)c3)c(=O)n2C1c1ccc(Cl)cc1 (stereo unspecified) | 11%
46 | Cc1c(Cl)cccc1-c1ccc(C(=O)Nc2ccc3oc(-c4cccnc4)nc3c2)o1 | 42%
47 | N#C/C(=C\Nc1ccccc1Cl)c1nc(-c2ccc(Br)cc2)cs1 | 2%
48 | COc1ccc(C(=O)NC(=S)Nc2ccc3oc(-c4ccc(OC)c(Cl)c4)nc3c2)cc1 | 20%
49 | Cc1ccc(NC(=O)c2c(NC(=O)C(F)(F)F)sc3c2CCCCC3)c(C)c1 | 23%
50 | CCOC(=O)c1ccc(-c2ccc(/C=C3/C(=O)NC(=O)N(Cc4ccco4)C3=O)o2)cc1 | 34%
51 | COC(=O)c1ccc(/C=C2\SC(=NCc3ccccc3)N(Cc3ccccc3)C2=O)cc1 | 59% (active)
52 | COc1ccc(C(=O)NC(=S)Nc2ccc(C)c(Cl)c2)cc1[N+](=O)[O-] | 5%
53 | COc1ccc(C(=O)N2CCc3ccccc3C2)cc1 | 15%
54 | O=C(Nc1ccc(Cl)c(Cl)c1)c1cccc2ccccc12 | 8%
55 | Cc1cccc(C(=O)N2N=C(c3ccc(F)cc3)CC2(O)C(F)(F)F)c1 (stereo unspecified) | 0%
56 | CCOc1ccc(N(CC(=O)Nc2ccc(C)c(C)c2)S(C)(=O)=O)cc1 | 4%
57 | CNC(=O)OCCc1ccc(-c2ccccc2)o1 | 4%
58 | CCc1c(C)sc(NC(=O)C2CC3CCC2C3)c1C#N (stereo unspecified) | 21%
59 | Cc1ccc2c(c1)N(C(=O)CN1C(=O)c3ccccc3C1=O)C(C)(C)c1ssc(=S)c1-2 | 10%
60 | N#Cc1c(N)c(C#N)c(-c2ccco2)c2c1CCCC2 | 4%
61 | CCOc1c(Br)cc(/C=C2/C(=O)NN(c3ccc(C)c(C)c3)C2=O)cc1OC | 22%
